Experimental data published in PubChem BioAssay AID504850 (National Center for Advancing Translational Sciences (NCATS), 2011).
The whole screen tested about 2,300 compounds, of which about 1,200 (52%) were called active. Another 34% or so got no clear call; they are omitted. The set was probably picked from earlier hits. This is one part of the list. Values without a mark were called inactive. Calls follow the shape of the dose curve; as a rule, active = well fitted inhibition curve with a large enough effect; inconclusive = small, poorly fitted or top-dose-only effect, or effect the other way; inactive = no such curve, though single readings can be large or run the other way.

Assay: Confirmation screen for delayed death inhibitors of the malarial parasite plastid, 48 hour incubation; also: nearly all actives have a fitted effect of over 65% in size
Conditions: P. falciparum-infected erythrocytes, luciferase growth; series mostly up to 28.7 µM; activity change, negative = inhibition: at the top concentration
Procedure, shortened: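 Single-generation (48 h, 37 C) exposure of integrated firefly luciferase-reporter P. falciparum in red cells, 0.1% parasitemia at 2% hematocrit, Albumax-supplemented RPMI. Falling luciferase signal marks parasite growth inhibition.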
% is scaled to controls: 0 for no effect and ±100 for the full control effect; potency is read from the fitted curve at half-maximal effect.

| Compound | Potency | activity change, negative = inhibition |
| --- | --- | --- |
| Cc1ccc(-c2nnc(N3CCOCC3)c3ccccc23)cc1S(=O)(=O)NCC1CCCO1 (stereo unspecified) | 7.08 µM (active) |  |
| O=C(Nc1ccc(N2CCN(C(=O)c3cccs3)CC2)cc1)c1ccc([N+](=O)[O-])o1 | 3.55 µM (active) |  |
| O=C(CNC(=O)c1ccco1)OCC(=O)c1ccccc1 |  | 2.63% |
| C=C[C@]1(C)C[C@@H](OC(=O)CSCCN(CC)CC)[C@]2(C)C(C)CC[C@]3(CCC(=O)[C@H]32)[C@@H](C)[C@@H]1O (stereo partly specified) | 14.1 µM (active) |  |
| CCNc1ccc(Br)cc(C(=O)/C=C/c2c(Cl)cccc2Cl)c1=O | 10 µM (active) |  |
| Cc1cc(C)cc(-n2c(N)c(C(=O)Nc3c(C)n(C)n(-c4ccccc4)c3=O)c3nc4ccccc4nc32)c1 | 4.47 µM (active) |  |
| CN(CCCNC(=O)c1ccc(CS(=O)c2ccc(Br)cc2)o1)Cc1ccccc1 (stereo unspecified) | 8.91 µM (active) |  |
| O=C(C=C=Nc1ccccc1)C(=O)N=C=Cc1ccccc1 | 14.1 µM (active) |  |
| O=C(CCN1CCN(c2ccc(F)cc2)CC1)Nc1ccccc1F |  | -14.3% |
| C#CCOCCOCCOCCNc1nc(N2CCN(C(=O)Cn3cc(CC(C)O)nn3)CC2)nc(N2CCN(C(=O)[C@H](C)n3cc(CCCN=C(N)N)nn3)CC2)n1 (stereo partly specified) |  | -25.6% |
| CS(=O)(=O)Nc1ccc(C2=NN(C(=O)c3ccco3)C(c3ccc(F)cc3)C2)cc1 (stereo unspecified) | 12.6 µM (active) |  |
| CCOC(=O)C1CCCN(Cc2ccc(OCc3ccccc3)c(OC)c2)C1 (stereo unspecified) | 14.1 µM (active) |  |
| CCC[C@H]1C[C@H](C(=O)N[C@@H]([C@H]2O[C@@H](SC)[C@@H](O)[C@@H](O)[C@@H]2O)[C@H](C)Cl)N(C)C1 | 0.631 µM (active) |  |
| CCCNC(=O)c1ccc(S(=O)(=O)c2ccc(OC)cc2)c([N+](=O)[O-])c1 | 7.94 µM (active) |  |
| COc1ccccc1/C=C/C(=O)/C=C/c1ccccc1O | 1.41 µM (active) |  |
| C#CCn1c(S(=O)(=O)Cc2ccc(F)cc2)nc(-c2ccccc2)c1-c1ccccc1 | 14.1 µM (active) |  |
| Cc1ccc2cc(C)c(SCC(=O)NCc3ccco3)nc2c1 |  | -22.8% |
| Nc1cccc2c1C(=O)N(C(=O)/C=C/c1ccc(F)cc1)C2=O |  | -27.2% |
| CCC1S/C(=N/N=C/c2ccco2)N(Cc2ccccc2)C1=O (stereo unspecified) | 14.1 µM (active) |  |
| Cc1c(CN2CCC(CO)(CCOc3ccccc3)CC2)[nH]c2ccc(Cl)cc12 | 7.08 µM (active) |  |
| CC(C)C[C@H](NC(=O)c1[nH]cnc1C(=O)N[C@@H](Cc1ccccc1)C(=O)OC(C)(C)C)C(=O)OC(C)(C)C | 6.31 µM (active) |  |
| COc1ccc(CCC(C)N2CCC(Oc3ccc(C(=O)N4CCCC4)cc3)CC2)cc1 (stereo unspecified) | 12.6 µM (active) |  |
| Cn1cc([N+](=O)[O-])c(C(=O)Nc2nccs2)n1 |  | 0.495% |

| Compound | Potency | activity change, negative = inhibition |
| --- | --- | --- |
| CC1CN(c2nc(-c3ccc(Br)cc3)nnc2-c2ccccc2)CC(C)N1 (stereo unspecified) | 3.98 µM (active) |  |
| Nc1nc(N)nc(-c2cc([N+](=O)[O-])ccc2O)n1 |  | -11.4% |
| CCC/C(C#CCCN1C(=O)c2ccccc2C1=O)=C1/c2ccccc2C(=O)N1c1ccccc1 | 7.94 µM (active) |  |
| Cc1c(NC(=O)CSc2nnc3c4ccccc4n(CCc4ccccc4)c3n2)c(=O)n(-c2ccccc2)n1C | 11.2 µM (active) |  |
| Cc1onc(-c2c(Cl)cccc2Cl)c1C(=O)N=C(N)N1CC(C)OC(C)C1 (stereo unspecified) | 11.2 µM (active) |  |
| Nc1nc(C2CC2)c(Sc2sc(N)nc2C2CC2)s1 |  | -10.8% |
| Cc1ccccc1-c1cc(C(=O)n2cccn2)c2cc(Cl)ccc2n1 |  | -11% |
| C=CCC1(O)C(=O)N2C(=C1C(=O)OCC)c1ccc3ccccc3c1CC2(C)C (stereo unspecified) | 11.2 µM (active) |  |
| CC(C)N1CCC(N2CCN(Cc3ccc(-c4ccc(Cl)cc4)o3)CC2CCO)CC1 (stereo unspecified) | 6.31 µM (active) |  |
| CC(C)OCCCNc1ncnc2c1[nH]c1ccc(F)cc12 | 4.47 µM (active) |  |
| COc1ccc(CCNC(=O)c2cc3c(=O)n4cccc(C)c4nc3n(Cc3ccco3)c2=N)cc1OC | 12.6 µM (active) |  |
| CCCSCCCNC(=O)c1ccccc1NC(=O)C1=CSCCO1 | 12.6 µM (active) |  |
| CC(C)Cc1csc(NC(=O)C(C)C)c1C(=O)O |  | -20.8% |
| CCOc1cccc2sc(NC(=O)CCS(=O)(=O)c3ccccc3)nc12 | 11.2 µM (active) |  |
| Cc1cc(OCC(=O)N[C@@H](CSCc2ccccc2)C(=O)O)c2c(C)c(C)c(=O)oc2c1 | 14.1 µM (active) |  |
| COc1ccc(Cl)cc1NC(=O)C1Cc2cc(S(=O)(=O)N3CCCC3)ccc2N1C(C)=O (stereo unspecified) | 11.2 µM (active) |  |
| C=CCNC(=O)CSc1nc2sc3c(c2c(=O)n1CCCOC)CCC3 | 12.6 µM (active) |  |
| CCOC(=O)N1C/C(=C\c2ccccc2)C(=O)/C(=C/c2ccccc2)C1 | 6.31 µM (active) |  |
| Cc1ccc[n+](CC(=O)Nc2ccc(N(C)C)cc2)c1 |  | -11.7% |
| CCc1cc(SC#N)ccc1N | 10 µM (active) |  |
| CC(=O)NCCC(=O)Nc1cc(S(=O)(=O)N2CCOCC2)ccc1Oc1ccccc1 | 11.2 µM (active) |  |
| COc1cc(NCc2ccc3nc(N)nc(N)c3c2C)cc(OC)c1OC | 0.316 µM (active) |  |
| O=C(Nc1ccccc1)c1cccc(S(=O)(=O)NCc2ccco2)c1 |  | -16.7% |

| Compound | Potency | activity change, negative = inhibition |
| --- | --- | --- |
| N#Cc1cc(C(=O)c2cc(Cl)ccc2O)cn(-c2ccccc2)c1=O | 14.1 µM (active) |  |
| COc1ccc(C)cc1S(=O)(=O)N1CCN(S(=O)(=O)c2cc(C(=O)O)ccc2C)CC1 | 11.2 µM (active) |  |
| Cc1cc(C)n(CC(O)COc2ccccc2)n1 (stereo unspecified) | 2 µM (active) |  |
| Cc1ccc(OCCSCc2nnc(NC(=O)Nc3cccc(Cl)c3)s2)cc1 | 2.82 µM (active) |  |
| O=C(CC1Sc2ccccc2NC1=O)OCc1cc(=O)oc2cc(O)ccc12 (stereo unspecified) | 11.2 µM (active) |  |
| CCC(=O)c1ccc(OCC(O)CNC(C)c2ccccc2)cc1 (stereo unspecified) | 11.2 µM (active) |  |
| C/C(=N\NC(=O)c1ccc(Cl)c(Cl)c1)c1ccc(Br)s1 | 3.55 µM (active) |  |
| Cn1ccc(=Nc2ccc(NC(=O)c3ccc(N=c4ccn(C)c5ccc([N+](=O)[O-])cc45)cc3)cc2)cc1 | 0.199 µM (active) |  |
| COc1cnc(-c2ccccn2)nc1Oc1ccc(C(C)(C)C)cc1 | 4.47 µM (active) |  |
| CCOc1ccccc1C(=O)NCC(=O)NCCc1ccc(S(N)(=O)=O)cc1 |  | -5.73% |
| CCOC(=O)Cn1c(S(=O)(=O)Cc2cccc(F)c2)nc(-c2ccccc2)c1-c1ccccc1 | 11.2 µM (active) |  |
| CCOc1ccc(/C=C2\SC(=S)N(C(C(=O)O)c3ccccc3)C2=O)cc1OC (stereo unspecified) |  | 0.811% |
| CCCCN(CCCNC(=O)C1CCN(C(=O)c2cc3sccc3n2C)CC1)Cc1ccccc1 | 5.62 µM (active) |  |
| Cc1ccccc1-c1nc(CS(=O)CC(=O)NC(C)CCc2ccccc2)c(C)o1 (stereo unspecified) |  | -15.9% |
| Cc1[nH]c2ccccc2c(=O)c1C(=O)/C=C/c1ccccc1 | 6.31 µM (active) |  |
| CC(=O)NC[C@@H]1CN(c2ccc(N3CCOCC3)c(F)c2)C(=O)O1 |  | -19.4% |
| Cc1ccc(-c2cc(C(=O)N/N=C/C=C/c3ccco3)c3ccccc3n2)cc1C | 10 µM (active) |  |
| CC(c1ccco1)N(C(=O)c1cc(Cl)cc(Cl)c1)c1ccccn1 (stereo unspecified) | 11.2 µM (active) |  |
| CCN(CCN1CCCC1)C(=O)c1cc(COc2ccccc2SC)on1 | 15.8 µM (active) |  |
| Cc1cccc(NC(=O)CSc2nc3ccccc3nc2N2CCCC2)c1 | 14.1 µM (active) |  |
| O=C(Nc1ccc(N2CCOCC2)c(Cl)c1)c1cc2ccccc2o1 | 2.51 µM (active) |  |
| COc1cccc(NC(=O)c2ccc(CN3CCN(c4ccccc4)CC3)cc2)c1 | 15.8 µM (active) |  |
| COc1ccc2cc3cc(C(=O)Nc4ccc5c(c4)OCO5)oc3nc2c1 | 5.01 µM (active) |  |

| Compound | Potency | activity change, negative = inhibition |
| --- | --- | --- |
| Cc1ccc(NC(=O)C(=Cc2ccc(C(=O)O)cc2)C(=O)Nc2ccc(C)cc2C)c(C)c1 | 10 µM (active) |  |
| COc1ccc(NC(=O)CCCn2cc([N+](=O)[O-])cn2)cc1 |  | -1.74% |
| COC(=O)c1c(-n2c(C)cc(C=O)c2C)sc2c1CCCC2 | 14.1 µM (active) |  |
| O=C1NC(NS(=O)(=O)c2ccc(Cl)cc2)(C(F)(F)F)C(=O)N1Cc1cccnc1 (stereo unspecified) |  | -27.7% |
| Cc1cc(NC(=O)CSc2sc3c(O)cc(=O)[nH]c3c2C#N)ccc1Br | 14.1 µM (active) |  |
| CCCCN(C)C(=O)C1CCC(CNS(=O)(=O)c2ccc3c(c2)CC(C)N3C(=O)C2CC2)CC1 (stereo unspecified) | 12.6 µM (active) |  |
| CSC1=NC(C)(C)C=C(/C=C/c2ccc(Cl)cc2)N1 | 10 µM (active) |  |
| COc1ccc(CCn2c(C(C)C)nc3c(c(=O)c4ccccc4n3C)c2=O)cc1 | 11.2 µM (active) |  |
| CCc1nc(Nc2ccncc2)c2oc3ccccc3c2n1 | 10 µM (active) |  |
| Nc1nc(SCC(=O)NCC2CCCO2)[nH]c(=O)c1NC(=O)c1ccc(F)c(F)c1 (stereo unspecified) | 12.6 µM (active) |  |
| C=CCNC(=O)c1cnc2n(c1=O)CCS2 |  | -0.495% |
| CCOc1ccc2c(c1)sc(N)[n+]2Cc1cc(C)cc2cccnc12 | 5.62 µM (active) |  |
| COC(=O)C1C(=O)C2=C(CC1C)NC(C)=C(C(=O)OCCOc1ccccc1)C2c1ccc(C)o1 (stereo unspecified) | 14.1 µM (active) |  |
| CCOc1cc(/C=C/C(=O)Nc2ccc(C(=O)NCCN(CC)CC)cc2)ccc1OCC(C)C | 1.78 µM (active) |  |
| O=C(NCc1cccnc1)c1nc(-c2ccccc2)n(-c2ccccc2)n1 |  | -19.4% |
| CN1CCN(c2ccccc2NC(=O)c2cccc(OCc3ccccc3)c2)CC1 | 7.94 µM (active) |  |
| O=C(CCl)Nc1cccc(Oc2cnccn2)c1 | 4.47 µM (active) |  |
| CC(C)(C)OC(=O)[C@H]1[C@H](c2ccc([N+](=O)[O-])cc2)C2(C(=O)c3ccccc3C2=O)C2c3ccccc3C=NN21 (stereo partly specified) | 4.47 µM (active) |  |
| CCN1C(=O)[C@@H]2[C@@H](c3ccc(SC4CCCCC4)c(OC)c3)N3CCC[C@@]3(C(=O)OC)[C@@H]2C1=O | 5.01 µM (active) |  |
| COc1cccc(NC(=O)CSc2ccc3nnc(CCNC(=O)c4ccccc4)n3n2)c1 | 15.8 µM (active) |  |
| COc1cccc(NC(C)C(=O)Nc2cc([N+](=O)[O-])ccc2Cl)c1 (stereo unspecified) | 3.16 µM (active) |  |
| Cc1ccc(Nc2nc(NCc3ccco3)c3ccccc3n2)cc1 | 2 µM (active) |  |
